Results as given in PubChem BioAssay (NCATS).
Records with an inconclusive call do not appear. Calls of active or inactive are those of the source. Calls follow the shape of the dose curve; as a rule, active = well fitted curve in the direction sought with a large enough effect; inconclusive = small, poorly fitted or top-dose-only effect, or another doubt; inactive = no such curve, though single readings can be large or run the other way.

Test: qHTS Assay for Identifying Gametocytocidal Compounds (AID 743244);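 as to max response: actives lower the fluorescent signal which means gametocytes are killed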
Settings: P. falciparum 3D7 stage III-V gametocytes, alamarBlue, 72 h; max response: hits give low values
In short: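 A resazurin-based viability read-out was applied to mature P. falciparum gametocytes: 72 h compound treatment, then 24 h dye incubation, with falling fluorescence signalling gametocytocidal effect.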
% is scaled to controls: 0 for no effect and ±100 for the full control effect; potency is read from the fitted curve at half-maximal effect.

Row | Compound | max response | Potency
1 | O=C(O)[C@@H](O)[C@H](O)[C@H](O)[C@@H](O)C(=O)O | 9.57% (inactive) | –
2 | O=C(O)/C=C(\CC(=O)O)C(=O)O | 8.32% (inactive) | –
3 | O=P(O)(O)OCC(O)CO (stereo not drawn) | 11.3% (inactive) | –
4 | CCCCCCCCCCCCCCCC[N+](C)(C)Cc1ccccc1 | – | 7.08 µM (active)
5 | CO/N=C(/C(=O)N[C@@H]1C(=O)N2C(C(=O)OCOC(=O)C(C)(C)C)=C(C)CS[C@H]12)c1csc(N)n1 | -0.603% (inactive) | –
6 | N=C(N)c1ccc(OCCCOc2ccc(C(=N)N)cc2)cc1 | – | 4.47 µM (active)
7 | CC(=O)N[C@@H](CCC(N)=O)C(=O)O | 4.31% (inactive) | –
8 | CNC[C@H](O)[C@@H](O)[C@H](O)[C@H](O)CO | 10.7% (inactive) | –
9 | CC(NCCC(c1ccccc1)c1ccccc1)c1ccccc1 (stereo not drawn) | – | 12.6 µM (active)
10 | CCNC(=O)NCCCOc1cccc(CN2CCCCC2)c1 | -8.1% (inactive) | –
11 | CCOC(=O)C1=C(C)NC(C)=C(C(=O)OCC)C1c1ccccc1/C=C/C(=O)OC(C)(C)C | 4.06% (inactive) | –
12 | O=C(NN1CCCC1)NS(=O)(=O)c1ccc(Cl)cc1 | 0.581% (inactive) | –
13 | CCOC(=O)NNc1nncc2ccccc12 | -13.4% (inactive) | –
14 | Nc1c[n+](N2CCOCC2)no1 | 2.15% (inactive) | –
15 | CC1(C)O[C@@H]2C[C@H]3[C@@H]4C[C@H](F)C5=CC(=O)C=C[C@]5(C)[C@@]4(F)[C@@H](O)C[C@]3(C)[C@]2(C(=O)CO)O1 | -5.96% (inactive) | –
16 | CCOC(=O)c1ccc(OCCN2C[C@H](O)[C@@H](O)[C@H](O)[C@H]2CO)cc1 | -1.08% (inactive) | –
17 | Cc1cc(O)c2c(O)c3c(O)cccc3cc2c1 | 12.2% (inactive) | –

Row | Compound | max response | Potency
18 | CC[C@@H]([C@H](C)O)n1ncn(-c2ccc(N3CCN(c4ccc(OC[C@@H]5CO[C@@](Cn6cncn6)(c6ccc(F)cc6F)C5)cc4)CC3)cc2)c1=O | 13.4% (inactive) | –
19 | c1ccc(C(O[C@H]2CCCN(CCc3ccc4c(c3)OCO4)C2)c2ccccc2)cc1 | -6.18% (inactive) | –
20 | C[C@]12CCC(=O)C=C1CC[C@@H]1[C@@H]2[C@@H](O)C[C@@]2(C)[C@H]1CC[C@]2(O)C(=O)COC(=O)CCC(=O)O | -22.1% (inactive) | –
21 | C[C@@]12CCC[C@H]1[C@@H]1CC[C@H]3C[C@@H](O)CC[C@]3(C)[C@H]1CC2 | 4.41% (inactive) | –
22 | OCc1cccnc1 | -22.7% (inactive) | –
23 | CCN1CCN(c2cc(-c3ccc(F)cc3)c3c(n2)CCCCCC3)CC1 | 9.24% (inactive) | –
24 | O=C(O)CNC(=O)CNC(=O)CNC(=O)CSC(=O)c1ccccc1 | 0.93% (inactive) | –
25 | CN1CCCN=C1/C=C/c1cccs1 | 3.61% (inactive) | –
26 | O=C(O)c1[nH]n(-c2ccc(S(=O)(=O)O)cc2)c(=O)c1N=Nc1ccc(S(=O)(=O)O)cc1 | -0.65% (inactive) | –
27 | CC(C)=CCC/C(C)=C/CC/C(C)=C/CCC(=O)OC/C=C(\C)CCC=C(C)C | -4.29% (inactive) | –
28 | O=C(O)[C@H](O)[C@@H](O)[C@H](O[C@@H]1O[C@H](CO)[C@H](O)[C@H](O)[C@H]1O)[C@H](O)CO | -7.07% (inactive) | –
29 | CO[C@@H]1[C@@H](OC)[C@H](C)[C@@](O)(CC(=O)O)O[C@H]1[C@H](C)[C@H]1O[C@@]2(CC[C@@](C)([C@H]3CC[C@@](C)([C@@H]4O[C@@H]([C@H]5O[C@](C)(O)[C@H](C)C[C@@H]5C)C[C@@H]4OC4C[C@H](OC)[C@@H](OC)[C@H](C)O4)O3)O2)C[C@H](O)[C@H]1C (stereo partly drawn) | – | 0.0935 µM (active)
30 | Nc1ccc2cc3ccc(N)cc3nc2c1 | – | 12.6 µM (active)
31 | N[C@@H](Cc1cc(I)c(O)c(I)c1)C(=O)O | 18.2% (inactive) | –
32 | CCc1cc(S(=O)(=O)O)c2cc(C(C)C)cccc1-2 | 0.277% (inactive) | –
33 | COC(=O)C1=C(C)NC(COC(N)=O)=C(C(=O)OC(C)C)C1c1cccc(Cl)c1Cl (stereo not drawn) | -16.2% (inactive) | –
